In PubChem BioAssay (NCI):
This is part of a sample that, as a whole, favours compounds with a hit. Of some 83,000 tested, about 20% had one in any assay.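 Note: values are percent growth. 100 is the growth of untreated cells, values between 100 and 0 indicate rising inhibition; between -100 and 0 indicates cell death.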 Activity calls are given as the source filed them. Rule for the calls: active = growth percent below 10; inactive = the rest.

Each molecule was assayed on T-47D breast (assay: NCI-60 one-dose screen, 48 h (100 = growth as untreated, 0 = no growth, -100 = all killed)). Conditions: 10 µM unless noted.

Compound | growth
CC(C)(C)OC(=O)NCc1ccc(CNc2c([N+](=O)[O-])cnc3ccccc23)cc1 | 28.1% (inactive)
NC(=O)n1c(=O)n(-c2cccc(C(F)(F)F)c2)c(=O)c2cc(-c3ccc(F)cc3F)ccc21 | -14% (active)
CN1CCN(Cc2ccc(NC(=O)c3cncc(C#Cc4cnc5ccc(OCCCS(C)(=O)=O)nn45)c3)cc2C(F)(F)F)CC1 | 16.2% (inactive)
COc1ccc(NC2=C(Br)C(=O)C(C)=C(C)C2=O)cc1OC | -8.45% (active)
O=C1[C@@H]2Cc3c([nH]c4ccccc34)[C@H](c3ccc(Cl)cc3)N2C(=O)CN1C1CCN(Cc2ccccc2)CC1 | 74.5% (inactive)
CCOc1cccc(/C(N)=N/C(N)=N/c2nc3ccccc3s2)c1 | 73.1% (inactive)
O=C1CSC(c2cn(-c3ccccc3)nc2-c2ccc(Cl)cc2)N1c1ccccc1 (configuration not stated) | 102% (inactive)
CC(Nc1c(C#N)cnc2ccc(-c3cncc(-c4n[nH]c(=O)o4)c3)cc12)c1ccccc1 (configuration not stated) | 13.1% (inactive)
CCCCN1C(=O)/C(=c2\sc3n(c2=O)C2C(NN=3)N(CC)C(=O)N2CC)c2cccc(C)c21 (configuration not stated) | 41.4% (inactive)
Brc1cc(-c2cc(-c3ccc4c(c3)OC=CO4)[nH]n2)cs1 | 62.1% (inactive)
N#C/C(=C\c1cccc2c1OCO2)C(=O)Nc1sc2c(c1C#N)CCCC2 | 93.8% (inactive)
CN1CCN(Cc2ccc(NC(=O)c3cncc(C#Cc4cnc5ccc(O[C@@H]6CCOC6)nn45)c3)cc2C(F)(F)F)CC1 | -29.2% (active)
CCN(CC)CCOc1ccc(C(=C(C)c2ccc(OC)cc2)c2ccc(OCCN(CC)CC)cc2)cc1 | -45.7% (active)
O=c1nc(Nc2ccc([N+](=O)[O-])cc2O)sc2ccccc12 | 31.1% (inactive)
O=C(CCCCCCNC(=O)c1csc(Br)n1)NO | 6.1% (active)
COC(=O)[C@@H](Cc1c[nH]c2ccccc12)NC(=O)CCCCOc1cc(O)c2c(=O)cc(-c3ccccc3)oc2c1 | 59.7% (inactive)
Clc1cccc(/C=N/Nc2nc(N/N=C/c3cccc(Cl)c3)nc(N3CCCCC3)n2)c1 | 76% (inactive)
COC(=O)c1ccc(NC2=C(Cl)C(=O)C(C)=C(C)C2=O)cc1 | -25.9% (active)
O=C(CSc1nnc(-c2ccc(Cl)cc2)n1-c1ccccc1)Nc1ccccc1Cl | 45.7% (inactive)
CN(C)CCNc1ccc2ncc(C#Cc3cncc(C(=O)Nc4ccc(CN5CCN(C)CC5)c(C(F)(F)F)c4)c3)n2n1 | 78.7% (inactive)
Cc1cc(=O)oc2cc(OCCCOc3ccc(/C=C/C(=O)Nc4ccc(Br)cc4)cc3)ccc12 | 57.7% (inactive)
CC(=O)OC[C@@]12Oc3c(cccc3-c3ccc(O)c4c3O[C@]3(COC(C)=O)C(=C4O)C(=O)C[C@H](C)[C@@H]3OC(C)=O)C(O)=C1C(=O)C[C@H](C)[C@@H]2OC(C)=O | 4.37% (active)
COc1ccc(/C=N/NC(=O)CSc2nc(-c3cnccn3)cc(-c3cccs3)c2C#N)cc1OC | 93.9% (inactive)
O=c1c2cc(-c3ccc(F)cc3F)ccc2n(O)c(=O)n1-c1cccc(C(F)(F)F)c1 | -15.9% (active)
C#C[C@]1(O)CC[C@H]2[C@@H]3CC=C4c5sc(Nc6ncccc6C)nc5CC[C@]4(C)[C@H]3CC[C@@]21C | 29.2% (inactive)
CCCCCc1ccc(S(=O)(=O)Nc2cc(-c3csc(N)n3)ccc2OC)cc1 | 83% (inactive)
O=c1oc2ccc(-c3ccc(F)cc3F)cc2c(=O)n1-c1ccc(Br)cc1F | 5.88% (active)
